# Results: PubChem BioAssay (EPA / NIEHS)
# Inconclusive results are not listed. Activity calls are given as the source filed them. The calls were made as follows: active = hit-call score of the fitted dose curve at least 0.9, where 1 is the maximum; inconclusive = response in the unintended direction; inactive = score below 0.9.
# Target: Nuclear receptor subfamily 1 group I member 2 (Homo sapiens) (UniProt O75469)
# Assay: ATG_PXR_TRANS: Attagene TRANS-FACTORIAL HepG2 Assay for human Pregnane X Receptor (PXR) (AID 2283008)
# Procedure, shortened: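 Measures mRNA induction of a GAL4-UAS-driven reporter in human HepG2 cells transiently expressing PXR fused to Gal4, following 24 h treatment. DMSO served as negative control and baseline.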
# Sequence of Nuclear receptor subfamily 1 group I member 2 (Homo sapiens) (O75469 whole entry, looked up): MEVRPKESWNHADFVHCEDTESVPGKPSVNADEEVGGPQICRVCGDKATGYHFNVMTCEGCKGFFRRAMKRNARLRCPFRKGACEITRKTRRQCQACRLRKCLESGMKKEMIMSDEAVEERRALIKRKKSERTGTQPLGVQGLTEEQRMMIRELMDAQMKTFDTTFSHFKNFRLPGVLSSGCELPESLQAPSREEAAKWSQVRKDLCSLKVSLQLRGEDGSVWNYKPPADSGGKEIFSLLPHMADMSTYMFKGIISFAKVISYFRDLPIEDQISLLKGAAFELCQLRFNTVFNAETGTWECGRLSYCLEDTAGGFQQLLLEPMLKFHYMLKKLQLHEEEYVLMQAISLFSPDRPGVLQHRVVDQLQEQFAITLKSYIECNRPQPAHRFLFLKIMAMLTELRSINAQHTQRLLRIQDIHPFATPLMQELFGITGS
SMILES,outcome,AC50
CN(C)c1ccc(N=O)cc1,inactive,
CC(C)CC(C)(c1ccc(O)cc1)c1ccc(O)cc1,,1.47 µM (active)
CN(CCCC(O)c1cccnc1)N=O (configuration not stated),inactive,
CC(C=O)Cc1ccc2c(c1)OCO2 (configuration not stated),,21.5 µM (active)
C#CCOC(=O)/C=C(C)/C=C/CC(C)CCCC(C)C (configuration not stated),,27.4 µM (active)
COCC(=O)N(c1c(C)cccc1C)[C@H](C)C(=O)OC,,20.2 µM (active)
OC[C@@H](O)[C@H]1O[C@@H]2O[C@H](C(Cl)(Cl)Cl)O[C@@H]2[C@H]1O,inactive,
CC(C)(c1ccc(O)c(-c2ccccc2)c1)c1ccc(O)c(-c2ccccc2)c1,,1.45 µM (active)
O=C(O)C1(c2ccc3c(c2)OC[C@H](Cc2ccc(-c4ccccc4)cc2)[C@H]3O)CCCC1,inactive,
CC(C)[C@@H](Nc1ccc(C(F)(F)F)cc1Cl)C(=O)OC(C#N)c1cccc(Oc2ccccc2)c1 (some centres not stated),,0.51 µM (active)
O=C(Nc1ccc(Br)cc1)c1cc(Br)cc(Br)c1O,,4.69 µM (active)
CCNc1nc(NCC)nc(SC)n1,inactive,
NC(=O)CCl,inactive,
O=S1(=O)OC(c2cc(Br)c(O)c(Br)c2)(c2cc(Br)c(O)c(Br)c2)c2ccccc21,inactive,
O=C1c2ccccc2C(=O)C1C(=O)C(c1ccccc1)c1ccc(Cl)cc1 (configuration not stated),,2.45 µM (active)
CCCCOC(C)=O,inactive,
Oc1c(Br)cc(Br)cc1Br,,7.95 µM (active)
Brc1c(Br)c(Br)c(Oc2c(Br)c(Br)c(Br)c(Br)c2Br)c(Br)c1Br,inactive,
OC(Cc1ccccc1Cl)(Cn1cncn1)C1(Cl)CC1 (configuration not stated),,7.37 µM (active)
Cc1c([N+](=O)[O-])c(C)c([N+](=O)[O-])c(C(C)(C)C)c1[N+](=O)[O-],,2.05 µM (active)
CCCCCCCCCCBr,inactive,
COC(F)(C(F)(F)C(F)(F)F)C(F)(C(F)(F)F)C(F)(F)F (configuration not stated),inactive,
CCCCCCCCCCCCCl,inactive,
Cc1cc(-c2cc(C)c(N)c(C)c2)cc(C)c1N,,27 µM (active)
COc1ccccc1N,inactive,
O=C(NC(=O)c1c(F)cccc1F)Nc1cc(Cl)c(F)c(Cl)c1F,inactive,
CN(C1CCCCC1)C1CCCCC1,inactive,
CC(C)[N+](=O)[O-],inactive,
C=CCCl,inactive,

# Target: human Retinoic Acid Receptor gamma (RARg), RARG (gene 5916) (UniProt P13631)
# Sequence (P13631 whole entry, looked up): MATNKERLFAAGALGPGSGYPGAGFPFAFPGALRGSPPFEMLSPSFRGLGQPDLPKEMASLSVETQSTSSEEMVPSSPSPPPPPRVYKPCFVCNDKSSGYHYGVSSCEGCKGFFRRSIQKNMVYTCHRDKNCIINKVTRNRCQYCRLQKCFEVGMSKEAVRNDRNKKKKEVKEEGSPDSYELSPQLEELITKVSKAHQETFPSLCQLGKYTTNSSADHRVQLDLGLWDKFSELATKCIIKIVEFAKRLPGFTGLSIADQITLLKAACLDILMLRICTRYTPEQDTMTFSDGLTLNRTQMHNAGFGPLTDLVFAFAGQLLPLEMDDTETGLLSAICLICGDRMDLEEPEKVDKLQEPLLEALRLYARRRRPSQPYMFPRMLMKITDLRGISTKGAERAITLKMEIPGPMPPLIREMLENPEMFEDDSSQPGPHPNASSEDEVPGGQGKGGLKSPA
# Assay: ATG_RARg_TRANS: Attagene TRANS-FACTORIAL HepG2 Assay for human Retinoic Acid Receptor gamma (RARg) (AID 2283009);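 as to AC50: AC50 is for reporter induction above DMSO meaning RARg activation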
# Procedure, shortened: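 HepG2 cells transiently transfected with multiplexed reporter units expressing chimeric RARg-GAL4 and GAL4-UAS-driven reporters; 24 h compound exposure. Reporter mRNA quantified by RT-PCR with fluorescent labelling and capillary electrophoresis; gain-of-signal fitted relative to DMSO baseline.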
SMILES,outcome,AC50
CN(C)c1ccc(N=O)cc1,inactive,
CC(C)CC(C)(c1ccc(O)cc1)c1ccc(O)cc1,inactive,
C[C@]12CC[C@@H](O)C[C@@H]1CC[C@@H]1[C@@H]2CC[C@]2(C)C(=O)CC[C@@H]12,inactive,
CC(C=O)Cc1ccc2c(c1)OCO2 (configuration not stated),inactive,
C#CCOC(=O)/C=C(C)/C=C/CC(C)CCCC(C)C (configuration not stated),inactive,
Nc1ccc(N)cc1,inactive,
COCC(=O)N(c1c(C)cccc1C)[C@H](C)C(=O)OC,inactive,
OC[C@@H](O)[C@H]1O[C@@H]2O[C@H](C(Cl)(Cl)Cl)O[C@@H]2[C@H]1O,inactive,
CC(C)(c1ccc(O)c(-c2ccccc2)c1)c1ccc(O)c(-c2ccccc2)c1,inactive,
O=C(O)C1(c2ccc3c(c2)OC[C@H](Cc2ccc(-c4ccccc4)cc2)[C@H]3O)CCCC1,inactive,
CC(C)[C@@H](Nc1ccc(C(F)(F)F)cc1Cl)C(=O)OC(C#N)c1cccc(Oc2ccccc2)c1 (some centres not stated),inactive,
O=C(Nc1ccc(Br)cc1)c1cc(Br)cc(Br)c1O,inactive,
CCNc1nc(NCC)nc(SC)n1,inactive,
CCOP(=O)(OCC)SCCSCC,inactive,
NC(=O)CCl,inactive,
O=S1(=O)OC(c2cc(Br)c(O)c(Br)c2)(c2cc(Br)c(O)c(Br)c2)c2ccccc21,inactive,

SMILES,outcome,AC50
O=C1c2ccccc2C(=O)C1C(=O)C(c1ccccc1)c1ccc(Cl)cc1 (configuration not stated),inactive,
CCCCOC(C)=O,inactive,
Oc1c(Br)cc(Br)cc1Br,inactive,
CC(C)(C)c1cc([N+](=O)[O-])cc(C(C)(C)C)c1O,inactive,
Brc1c(Br)c(Br)c(Oc2c(Br)c(Br)c(Br)c(Br)c2Br)c(Br)c1Br,inactive,
OC(Cc1ccccc1Cl)(Cn1cncn1)C1(Cl)CC1 (configuration not stated),inactive,
Cc1c([N+](=O)[O-])c(C)c([N+](=O)[O-])c(C(C)(C)C)c1[N+](=O)[O-],inactive,
C=CC(Cl)CCl (configuration not stated),inactive,
COC(F)(C(F)(F)C(F)(F)F)C(F)(C(F)(F)F)C(F)(F)F (configuration not stated),inactive,
Cc1cc(-c2cc(C)c(N)c(C)c2)cc(C)c1N,inactive,
COc1ccccc1N,inactive,
Nc1c(Oc2ccccc2)cc(O)c2c1C(=O)c1ccccc1C2=O,inactive,
O=C(NC(=O)c1c(F)cccc1F)Nc1cc(Cl)c(F)c(Cl)c1F,inactive,
Cc1ccc2nc3sc(=O)sc3nc2c1,,17.7 µM (active)
CN(C1CCCCC1)C1CCCCC1,inactive,
C=CCCl,inactive,

# Target: human RAR-related Orphan Receptor beta (RORb), RORB (gene 6096) (UniProt Q92753)
# Sequence (Q92753 whole entry, looked up): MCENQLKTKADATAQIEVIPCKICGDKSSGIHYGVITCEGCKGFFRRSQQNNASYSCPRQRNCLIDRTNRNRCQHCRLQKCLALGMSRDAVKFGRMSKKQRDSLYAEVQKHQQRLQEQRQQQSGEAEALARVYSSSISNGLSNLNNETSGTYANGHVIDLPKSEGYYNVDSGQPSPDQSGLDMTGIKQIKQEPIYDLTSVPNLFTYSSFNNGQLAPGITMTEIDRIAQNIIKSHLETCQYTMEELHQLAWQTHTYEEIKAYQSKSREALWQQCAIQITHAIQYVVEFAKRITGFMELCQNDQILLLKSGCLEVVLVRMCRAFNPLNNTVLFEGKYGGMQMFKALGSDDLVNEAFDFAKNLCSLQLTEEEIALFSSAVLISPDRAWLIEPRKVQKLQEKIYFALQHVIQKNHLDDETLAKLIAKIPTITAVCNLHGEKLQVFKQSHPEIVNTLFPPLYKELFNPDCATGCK
# Assay: ATG_RORb_TRANS: Attagene TRANS-FACTORIAL HepG2 Assay for human RAR-related Orphan Receptor beta (RORb) (AID 2283010)
# Procedure, shortened: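 HepG2 cells were transiently transfected with multiplexed GAL4-UAS reporter units expressing chimeric nuclear receptor–GAL4 proteins, then dosed for 24 h. Reporter mRNA was quantified by RT-PCR with fluorescent labelling and capillary electrophoresis; gain of signal was fitted relative to DMSO.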
row,SMILES,outcome
1,CN(C)c1ccc(N=O)cc1,inactive
2,CN(CCCC(O)c1cccnc1)N=O (configuration not stated),inactive
3,C[C@]12CC[C@@H](O)C[C@@H]1CC[C@@H]1[C@@H]2CC[C@]2(C)C(=O)CC[C@@H]12,inactive
4,C#CCOC(=O)/C=C(C)/C=C/CC(C)CCCC(C)C (configuration not stated),inactive
5,Nc1ccc(N)cc1,inactive
6,OC[C@@H](O)[C@H]1O[C@@H]2O[C@H](C(Cl)(Cl)Cl)O[C@@H]2[C@H]1O,inactive
7,O=C(Nc1ccc(Br)cc1)c1cc(Br)cc(Br)c1O,inactive
8,CCOP(=O)(OCC)SCCSCC,inactive
9,NC(=O)CCl,inactive
10,O=S1(=O)OC(c2cc(Br)c(O)c(Br)c2)(c2cc(Br)c(O)c(Br)c2)c2ccccc21,inactive
11,O=C1c2ccccc2C(=O)C1C(=O)C(c1ccccc1)c1ccc(Cl)cc1 (configuration not stated),inactive
12,CCCCOC(C)=O,inactive
13,Oc1c(Br)cc(Br)cc1Br,inactive
14,Brc1c(Br)c(Br)c(Oc2c(Br)c(Br)c(Br)c(Br)c2Br)c(Br)c1Br,inactive
15,C=CC(Cl)CCl (configuration not stated),inactive
16,Cc1cc(-c2cc(C)c(N)c(C)c2)cc(C)c1N,inactive
17,COc1ccccc1N,inactive
18,CC(C)=CC1C(C(=O)OCc2cccc(Oc3ccccc3)c2)C1(C)C (configuration not stated),inactive
19,Nc1c(Oc2ccccc2)cc(O)c2c1C(=O)c1ccccc1C2=O,inactive
20,Cc1ccc2nc3sc(=O)sc3nc2c1,inactive
21,CC(C)[N+](=O)[O-],inactive
